A selection: hits, their analogues and other compounds. The true share with any hit is near 21%.
Pf growth 96h: P. falciparum growth inhibition at 96 hours | P. falciparum luciferase reporter growth, 96 h | Potency, µM (titrated, usually from 28.7 µM), inactives show top-dose activity change, negative = inhibition, most hits filed as inhibitors | 320,000 compounds, 6.9% hits; further: potency means the concentration at half of the fitted maximal effect; on the % scale 0 is the no-effect control and ±100 the full control effect
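Infected RBCs, 2% Hct / 0.05% parasitemia final; luciferase-reporter P. falciparum; cpd 96 h, 37 C, 5% CO2; luciferase detection reagent; luminescence.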
HCV inhibitor: HCV inhibition; Huh7.5.1 HCVcc-Cre infection, luciferase reporter, 44 h; Potency, µM (titrated, usually from 41.8 µM), for inactives: at the highest dose activity change, negative = inhibition, usual class: inhibitors; 340,000 compounds, 3.4% hits; AID 651820; further: potency means the concentration at half of the fitted maximal effect; on the % scale 0 is the no-effect control and ±100 the full control effect
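A cell-based infection assay in which seeded cells (1,000 per well) receive test compound after 4 h, are inoculated with HCVcc-Cre at approximately 0.5 moi, and are incubated 44 h before luminescence detection.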
Pf growth 48h: inhibits P. falciparum growth in the first generation, 48 h. Potency, µM (top dose mostly 28.7 µM), without a hit: at the top dose activity change, negative = inhibition, usual class: inhibitors. 310,000 compounds, 5.9% hits. AID 504832. P. falciparum luciferase growth in erythrocytes, 48 h; further: potency means the concentration at half of the fitted maximal effect; on the % scale 0 is the no-effect control and ±100 the full control effect
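Growth was read as firefly luciferase luminescence after a 48 h, 37 C, 5% CO2 exposure of compounds to reporter-bearing P. falciparum cultures (0.1% parasitemia, 2% hematocrit final) in Albumax-supplemented RPMI 1640.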
HCMV antiviral: inhibitors of human cytomegalovirus. HFF cells, HCMV-luciferase reporter, 72 h; stronger effect = lower value. activity change, negative = inhibition, % at 57.5 µM. 410,000 compounds, 4.5% hits. AID 1259415; in the data active means activity change below about -60%; inconclusive means no clear call, values can overlap the other calls; inactive means above about -39%; further: on the % scale 0 is the no-effect control and ±100 the full control effect
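Cell-based, HFFs, 1000 cells/well, 16 h 37C; cpds in DMSO + HCMV-luc, MOI 1 PFU/cell; 72 h 37C; OneGlo luminescence after 5 min RT; norm. to buffer vs Salinomycin 10uM.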
Shiga toxin inh: Shiga toxin inhibition. Vero cells, Shiga toxin protein synthesis inhibition reporter. inhibition, % at 38.7 µM. 290,000 compounds, 9.2% hits; in the data active means inhibition mostly above about 28%, no sharp cut-off; inactive means mostly below about 43%; further: 0% is about no effect
CHX counter: affects cycloheximide protein synthesis inhibition readout, counter-screen; cell reporter, cycloheximide protein synthesis inhibition counterscreen; max response, %; 300,000 compounds, 12% hits; AID 2314; in the data active means max response mostly above about 13%, no sharp cut-off; inactive means mostly below about 14%; further: read at 38.3 µM for the half of the compounds with a filed dose; 0% is about no effect
Numbers without * were called inactive. Unless noted, the call rests on the fitted dose curve; in most records, active means well fitted inhibition curve with a large enough effect; inconclusive means small, poorly fitted or top-dose-only effect, or another doubt; inactive means no such curve, though single readings can be large or run the other way.

For CC(C)c1nnc(NC(=O)C2CCCCC2)s1 the results were Pf growth 96h 61%, HCV inhibitor 0%, Pf growth 48h 41%, HCMV antiviral inconclusive, Shiga toxin inh 20* and CHX counter 13*.
Screening Cc1cc(NC(=O)Nc2cccc(C(F)(F)F)c2)no1 returned Pf growth 96h -8%, HCV inhibitor -24%, Pf growth 48h inconclusive, HCMV antiviral -21, Shiga toxin inh -7 and CHX counter 2.
Screening CC(=O)NC1CC2CCCC(C1)N2CC(=O)N1CCCc2ccccc21 (centres undefined) returned Pf growth 96h -28%, HCV inhibitor 3%, Pf growth 48h 6%, HCMV antiviral 36, Shiga toxin inh 15 and CHX counter -1.
Screening CCc1nn2c(=O)cc(COC(=O)Cc3ccccc3)nc2s1 returned HCMV antiviral -12.
For COC(=O)c1ccc(NC(=O)c2cccc(C)c2[N+](=O)[O-])cc1 the results were Pf growth 96h -10%, HCV inhibitor -9%, Pf growth 48h 57%, HCMV antiviral -13, Shiga toxin inh 49 and CHX counter 22*.
Clc1ccccc1-c1nnc(-c2ccccc2Cl)o1 was read as Pf growth 96h inconclusive, HCV inhibitor -9%, Pf growth 48h inconclusive, HCMV antiviral 109, Shiga toxin inh 68* and CHX counter 32*.
CCOC(=O)Oc1ccc2oc(C)c(C(=O)OCCOC)c2c1 was read as Pf growth 96h 63%, HCV inhibitor -6%, Pf growth 48h 48%, HCMV antiviral 6, Shiga toxin inh 49 and CHX counter 19.
For Cc1nc(C)c(C(=O)Nc2cccc(F)c2)s1 the results were Pf growth 96h 49%, HCV inhibitor -9%, Pf growth 48h 44%, HCMV antiviral 31, Shiga toxin inh 35* and CHX counter 19*.
Screening C=CCSc1nnc(-c2ccccc2N=Cc2c(C)[nH]n(-c3ccccc3)c2=O)c(=O)[nH]1 returned Pf growth 96h 1%, HCV inhibitor inconclusive, HCMV antiviral 0, Shiga toxin inh 56 and CHX counter 23*.
CCOc1ccccc1NC(=O)Nc1ccncc1 was read as Pf growth 96h 15%, HCV inhibitor inconclusive, Pf growth 48h 3.3µM*, HCMV antiviral -8, Shiga toxin inh 14 and CHX counter 5.
`NS(=O)(=O)c1ccc(Sc2ccc3c(c2)CCC3)nc1` gave Pf growth 96h 42%, HCV inhibitor -11%, Pf growth 48h 1%, HCMV antiviral -39, Shiga toxin inh -13 and CHX counter -4.
For CCn1nc(-c2ccccc2)c(-c2ccccc2)c(C(=O)Nc2ccccc2C#N)c1=O the results were HCMV antiviral 7.
`COc1ccc(C(=O)NCc2ccc3c(c2)CCN3C(C)=O)cc1OC` gave HCMV antiviral 46.
For COc1cccc(/C=C2\SC(=S)N(CCCC(=O)N(CCO)c3ccccc3)C2=O)c1 the results were Pf growth 96h 1.9µM*, HCV inhibitor inconclusive, Pf growth 48h 12µM*, HCMV antiviral -97*, Shiga toxin inh -4 and CHX counter -2.
`COc1ccccc1OCC(=O)N/N=C1\CCCCc2ccccc21` gave Pf growth 96h inconclusive, HCV inhibitor -24%, Pf growth 48h inconclusive, HCMV antiviral inconclusive, Shiga toxin inh 19 and CHX counter 17*.
For COc1ccc(C2=NC(c3ccc(Cl)cc3)C(c3ccc(Cl)cc3)N2C(=O)N2CCNC(=O)C2)c(OC(C)C)c1 (centres undefined) the results were Shiga toxin inh -4 and CHX counter -2.
Cc1noc(-c2ccccc2OCC(=O)Nc2cccc([N+](=O)[O-])c2)n1 was read as HCMV antiviral 27.
`CC(Sc1nnc(Nc2ccccc2F)s1)C(=O)NC1CC1` (centres undefined) gave Pf growth 96h inconclusive, HCV inhibitor 1%, Pf growth 48h inconclusive and HCMV antiviral 32.
For CCOc1ccc(N=Nc2c(N)[nH][nH]c2=O)cc1 the results were Pf growth 96h 105%, HCV inhibitor -12%, Pf growth 48h 248%, HCMV antiviral 66, Shiga toxin inh 68* and CHX counter 78*.
O=C(CSc1ccc(-c2ccco2)nn1)c1ccc(F)cc1 was read as Pf growth 96h -9%, HCV inhibitor inconclusive, Pf growth 48h 15%, HCMV antiviral -12, Shiga toxin inh active and CHX counter 29*.
`O=C(C[C@@H]1C/C=C\CCC(=O)OC[C@@H]2CCCN2C1=O)N[C@@H](CO)Cc1ccccc1` gave HCV inhibitor 5% and HCMV antiviral 0.
For CCN(CC)C(=O)COc1ccc(N(C)S(=O)(=O)c2ccc(NC(C)=O)cc2)cc1 the results were Pf growth 96h inconclusive, HCV inhibitor -1%, Pf growth 48h -11%, HCMV antiviral -30, Shiga toxin inh 15 and CHX counter 6.
Screening COc1ccc(S(=O)(=O)CCc2nnc(NC(=O)c3ccc(F)cc3)s2)cc1 returned Pf growth 96h -20%, HCV inhibitor 4%, Pf growth 48h 4%, HCMV antiviral 51, Shiga toxin inh 6 and CHX counter -2.
For COc1ccccc1CN(Cc1nc2ccccc2c(=O)[nH]1)S(=O)(=O)c1ccc2ccccc2c1 the results were Pf growth 96h -24%, HCV inhibitor 35µM*, Pf growth 48h 5.9µM*, HCMV antiviral -17, Shiga toxin inh 6 and CHX counter 7.
`COc1cccc(C2CC(=O)C3=C(C2)Nc2ccccc2N(C(=O)CCC(=O)O)C3c2ccc(F)cc2)c1` (centres undefined) gave Pf growth 96h 4%, HCV inhibitor -12%, Pf growth 48h 2%, HCMV antiviral -33, Shiga toxin inh -14 and CHX counter -6.
Screening Cc1ccc(C(=O)NC(=S)Nc2cc(-c3nc4ccccc4s3)ccc2C)cc1 returned Pf growth 96h inconclusive, HCV inhibitor -11%, Pf growth 48h 83%, HCMV antiviral 11, Shiga toxin inh 117* and CHX counter 65*.
For CCC(C)Sc1nc2c(c(=O)[nH]c(=O)n2C)n1Cc1ccccc1Cl (centres undefined) the results were Pf growth 96h inconclusive, HCV inhibitor -16%, Pf growth 48h 12µM*, HCMV antiviral -36, Shiga toxin inh -1 and CHX counter -2.
O=C(NCCc1ccccc1F)c1cc(COc2ccc(F)cc2F)on1 was read as HCMV antiviral -7.
`CCOc1cc(N2CCOCC2)c(OCC)cc1NC(=O)CSc1ccccc1C(=O)O` gave Pf growth 96h 9.3µM*, HCV inhibitor -9%, Pf growth 48h inconclusive and HCMV antiviral -26.
For Cc1nc(COc2ccccc2Cl)sc1-c1ccnc(N)n1 the results were Pf growth 96h 30%, HCV inhibitor inconclusive, Pf growth 48h 20%, HCMV antiviral -5, Shiga toxin inh 49* and CHX counter 19*.

Bioassay records from PubChem.
